# Assay outcomes as filed in PubChem BioAssay.
# Sampled rows, rich in hits. Any-hit rate of the full collection: about 0.43%.
# aGal spleen mod: alpha-galactosidase A (human) modulation; human spleen homogenate, 4MU-alpha-Gal fluorescence, 40 min; Potency, µM (top dose mostly 80 µM), without a hit: at the top dose activity change, negative = inhibition, actives largely listed as inhibitors; 240,000 tested, 0.008% active;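 further: potency means the concentration at half of the fitted maximal effect; 0% = enzyme with vehicle and -100% = no enzyme basal signal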
#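 Fluorogenic readout (Ex 365/Em 440 nm) of 4-methylumbelliferone released from 1 mM 4-MU-alpha-galactoside by spleen homogenate, 40 min at 37C, pH 5.0. Data normalized to no-enzyme and enzyme controls; Hill-equation AC50 from compound titrations.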
# GAA glycogen: alters human alpha-glucosidase cleavage of glycogen. P10253. recombinant GAA, glycogen substrate, Amplex Red glucose oxidase fluorescence. Potency, µM (titrated, usually from 76.4 µM), for inactives: at the highest dose activity change, negative = inhibition, usual class: inhibitors. 300,000 tested, 0.38% active;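 further: potency means the concentration at half of the fitted maximal effect; 0% = full enzyme reaction and -100% = no-enzyme basal signal; the screen sought inhibitors and activators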
#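 Recombinant human enzyme (4 nM); glycogen substrate; 37 C, 40 min, pH 5.0. Readout: coupled glucose oxidase/Amplex Red fluorescence.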
# N370S GC: inhibitors or activators of N370S glucocerebrosidase for Gaucher disease; P04062; Potency, µM (doses to about 59.4 µM), without a hit: at the highest dose activity change, negative = inhibition, usual class: inhibitors; N370S GC spleen homogenate, 4MU-glucoside fluorescence; 330,000 tested, 0.092% active;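 further: potency means the concentration at half of the fitted maximal effect; 0% = full enzyme activity and -100% = no enzyme basal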
# aGlu spleen mod: inhibits or activates alpha-glucosidase in human spleen homogenate. human spleen homogenate, 4-MU-alpha-glucoside fluorescence. 240,000 tested, 0.006% active. Potency, µM (doses to about 79.9 µM), for inactives: top-dose activity change, negative = inhibition, hits mostly inhibitors. AID 2112. P10253;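 further: potency means the concentration at half of the fitted maximal effect; 0% = enzyme with vehicle and -100% = no enzyme basal signal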
#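 Human spleen homogenate (1 ug) with 4-methylumbelliferyl-alpha-D-glucopyranoside (1 mM final) in 50 mM citrate/phosphate pH 5.0, 0.01% Tween-20; 40 min at 37 C. Stopped at pH 10; 4-MU fluorescence Ex 365/Em 440 nm; AC50 by Hill fit.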
# GLA inh pH 4.5: alpha-galactosidase A (human) inhibition, pH 4.5 | 230,000 tested, under 10 active | purified enzyme, 4-MU-alpha-Gal fluorescence, pH 4.5 | P06280 | activity change, negative = inhibition, % at 105 µM;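 further: 0% = full activity with enzyme and -100% = basal without enzyme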
# Target sequence (P06280 whole entry, looked up): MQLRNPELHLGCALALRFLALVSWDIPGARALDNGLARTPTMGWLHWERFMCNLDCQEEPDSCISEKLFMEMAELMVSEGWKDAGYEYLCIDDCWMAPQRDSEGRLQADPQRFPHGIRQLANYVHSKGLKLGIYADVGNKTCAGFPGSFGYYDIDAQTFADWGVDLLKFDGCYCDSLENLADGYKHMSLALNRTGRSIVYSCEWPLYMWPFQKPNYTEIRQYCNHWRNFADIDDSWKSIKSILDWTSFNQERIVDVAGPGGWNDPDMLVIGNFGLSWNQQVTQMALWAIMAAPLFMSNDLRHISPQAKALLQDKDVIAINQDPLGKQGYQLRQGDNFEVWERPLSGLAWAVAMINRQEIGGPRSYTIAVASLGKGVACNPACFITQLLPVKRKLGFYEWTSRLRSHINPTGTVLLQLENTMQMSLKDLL
# GAA inh: inhibitors of human lysosomal alpha-glucosidase; purified human GAA, 4-MU-alpha-glucoside fluorescence; P10253; Potency, µM (top dose mostly 76.9 µM), for inactives: at the highest dose activity change, negative = inhibition, usual class: inhibitors; 200,000 tested, 0.005% active;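 further: potency means the concentration at half of the fitted maximal effect; plate controls were uninhibited enzyme wells for no effect and no-enzyme background for full effect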
#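 AC50 values come from Hill fits of compound titrations (up to 77 uM) against 4 nM human enzyme. Substrate 4-methylumbelliferyl-alpha-D-pyranoside at 400 uM, pH 5.0 citrate buffer, 20 min room temperature; fluorescence Ex 365/Em 440 after alkaline stop.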
# * hit, by the source's call; ? = inconclusive; / = no result given; ! = not confirmed by another sample; [ ] = remark or other dose. The call rests on the fitted dose curve; in most records, active means well fitted curve in the direction sought with a large enough effect; inconclusive means small, poorly fitted or top-dose-only effect, or another doubt; inactive means no such curve, though single readings can be large; an effect the other way counts as inactive or inconclusive.
SMILES,aGal spleen mod,GAA glycogen,N370S GC,aGlu spleen mod,GLA inh pH 4.5,GAA inh
CSCC[C@H](NC(=O)[C@@H](NC(=O)[C@H](CCC(=O)O)NC(=O)[C@H](CCSC)NC(=O)[C@H](CC(N)=O)NC(=O)[C@H](CCC(=O)O)NC(=O)[C@H](CC(N)=O)NC(=O)[C@H](CO)NC(=O)[C@H](C)N)[C@@H](C)O)C(=O)O,-17%,/,-5%,-2%,/,/
Oc1ccc(N2CCN(C(=S)NCCc3ccccc3)CC2)cc1,3%,25µM*,-16%,-3%,6,8%
CC(=O)c1ccc(N2CCN(C(=O)CCC(=O)c3cccs3)CC2)cc1,10%,6%,4%,0%,1,1%
C=CC[n+]1c(-c2ccc(OC)c(OC)c2)csc1NNC(=O)Nc1ccccc1,5%,32µM*,-3%,5%,0,-4%
CCN(CC)CCNC(=O)CCCCn1c(=S)[nH]c2c([nH]c3ccc(OC)cc32)c1=O,8%,25µM*,-1%,6%,-16,-10%
CN(C)C(=O)Nc1ccc(Oc2ccc(Cl)cc2)cc1,-2%,/,2%,1%,/,/
OC[C@H]1OC(O)[C@H](O)[C@@H](O)[C@@H]1O (stereo partly drawn),10%,/,-3%,3%,/,/
COc1cc(NC(=O)CN(c2cc(C)cc(C)c2)S(=O)(=O)c2c(C)[nH]c(=O)[nH]c2=O)cc(OC)c1,/,-7%[76.3 µM],?,/,/,/
O=C1NCCCc2c1oc1ccc(O)cc21,-6%,-7%,7%,-12%,3,-6%
COc1ccc(C(=O)NNc2ccccc2)cc1OC,2%,22µM*,7%,2%,-3,0%
CCc1ccc(NC(=O)N(CCN2CCOCC2)Cc2ccc3c(c2)CCCN3CC)cc1,4%,11µM*,-8%,-2%,-3,-2%
Cc1ccc(-c2cc(C(=O)N3CCN(S(=O)(=O)c4ccc(Br)s4)CC3)[nH]n2)c(C)c1,/,8.9µM*,/,/,/,/
Cc1[nH]c2ccccc2c1C(=O)CSc1nc2ccccc2c(=O)n1CCCN1CCOCC1,-6%,-13%,10µM*,-9%,-16,-9%
O=[N+]([O-])c1ccc2c(c1)S(=O)(=O)C=C2,2%,/,-1%,9%,/,/
COc1cccc(C(=O)Nc2ccc3nc(N4CCOCC4)cc(C)c3c2)c1,6%,-3%,10µM*,8%,-9,-6%
CSCC[C@@H]1NC(=O)[C@@H](NC(=O)[C@H](CCCNC(=N)N)NC(=O)[C@H](CC(C)C)NC(=O)[C@H](CCSC)NC(=O)[C@H](CC(=O)O)NC(=O)[C@H](Cc2ccccc2)NC(=O)[C@@H](N)CC(=O)O)CSSC[C@@H](C(=O)N[C@@H](Cc2c[nH]c3ccccc23)C(=O)N[C@@H](CCC(N)=O)C(=O)N[C@@H](Cc2ccc(O)cc2)C(=O)O)NC(=O)[C@@H]2CCCN2C(=O)[C@H](CCCNC(=N)N)NC(=O)[C@H](Cc2ccccc2)NC(=O)[C@H](C(C)C)NC(=O)[C@H](CCCNC(=N)N)NC(=O)CNC(=O)[C@H](CC(C)C)NC1=O,9%,/,-5%,5%,/,/
COc1ccccc1N(O)C1CC(=O)N(c2ccc(F)cc2)C1=O (stereo not drawn),2%,18µM*,-5%,-5%,10,2%
COc1ccc(Nc2cc(C)c3c(O)cccc3n2)cc1,8%,22µM*,-18%,4%,0,/
Cn1ncc(N)c1C(=O)Nc1cccc(C(F)(F)F)c1,-2%,-7%,7%,-1%,7,-4%
Oc1ccc(/C=N/Nc2cccc3cccnc23)c(O)c1,-6%,25µM*,1%,-10%,-1,-2%
CCOC(=O)C1=C(c2ccccc2)NC(N)=NC1c1ccc(OCc2ccc(C(=O)OC)cc2)cc1 (stereo not drawn),8%,-7%,11µM*,-16%,-9,/
Cc1cc(C)c2c(-n3cccc3)c(C(=O)NNS(=O)(=O)c3ccccc3)sc2n1,6%,?,20%,3%,-11,0%
COc1ccc(NC(=O)N2CCc3nc(-c4ccc(OC)cc4C)c4c(c3C2)CO[C@@H](c2ccccc2)C4)cc1,0%[17.5 µM],/,0%[12.8 µM],-3%[17.4 µM],-4,/
CC(=O)OCC1OC(C#Cc2ccc(F)cc2F)C=CC1OC(C)=O (stereo not drawn),-4%[17.5 µM],/,-21%[12.8 µM],-8%[17.4 µM],/,/
Cc1cc(C)cc(N(CC(=O)O)S(=O)(=O)c2c(C)[nH]c(=O)[nH]c2=O)c1,-4%,13%,-17%,1%,-1,2%
SMILES,aGal spleen mod,GAA glycogen,N370S GC,aGlu spleen mod,GLA inh pH 4.5,GAA inh
Cc1ccc(/C(O)=C/c2nc3cc(C)ccc3oc2=O)cc1,-6%,16µM*,6%,-8%,-5,/
CN(C)C1C(=O)C(C(N)=O)=C(O)[C@@]2(O)C(=O)C3=C(O)c4c(O)ccc(Cl)c4[C@@H](O)C3C[C@@H]12 (stereo partly drawn),-15%,/,-5%,-7%,-8,/
CSCC[C@H](NC(=O)[C@H](CC(C)C)NC(=O)CCNC(=O)[C@@H](NC(=O)[C@H](Cc1ccccc1)NC(=O)[C@H](CO)NC(=O)[C@@H](N)CC(=O)O)C(C)C)C(N)=O,-9%,/,-1%,5%,/,/
COC(=O)C1=C(C(=O)OC)[C@@H]2N(C)c3ccccc3[C@@]23C[C@@H](C(=O)OC)N(S(=O)(=O)c2ccc(C#N)cc2)C3=N1,11%[17.5 µM],/,5%[12.8 µM],12%[17.4 µM],-2,/
COc1ccc(C=C2c3ccccc3C(=O)c3ccccc32)cc1O,2%,/,20%,6%,/,/
CCOc1ccc(-c2cnc(NCc3ccc(C(F)(F)F)cc3)n2C)cc1,/,32µM*,/,/,/,/
O=c1nc(/C=C/c2ccc(O)c(O)c2)oc2ccccc12,-1%,7.1µM*,-25%,-17%,-18,/
COc1ccc(/C=N/Nc2nonc2N)c(OC)c1,-11%,35µM*,-19%,3%,-2,-2%
O=[N+]([O-])c1ccc(N/N=C/c2ccc[nH]2)cc1,2%,7.9µM*,/,-11%,-6,1%
Cc1ccc(C(=S)N2CCN(Cc3ccccc3)CC2)cc1,-4%,-3%,13%,-2%,-8,-3%
COc1ccccc1N1CCN(CCCCN2C(=O)c3ccccc3C2=O)CC1,10µM*!,/,5%,3%,1,/
Nc1nc(Cl)nc2c1ncn2C1OC(CO)C(O)C1F (stereo not drawn),25%,/,-4%,1%,/,/
Oc1ccccc1OCc1nc2ccccc2s1,0%,-30%,-10%,0%,-2,-9%
